Experimental findings from PubChem BioAssay (NCATS) are described below.

Experiment [1] can be described thus: qHTS profiling for inhibitors of Plasmodium falciparum proliferation (AID 504749). Also: nearly all actives have a fitted effect of over 60% in size.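 As to activity, negative = inhibition: 0% = DMSO vehicle and full inhibition = artemisinin control.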 As to conditions: P. falciparum in erythrocytes, SYBR Green DNA, 72 h. The gist of the method: (§1)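 SYBR Green fluorescence of parasite DNA, read after lysis and overnight dark incubation, measured growth over 72 h in erythrocyte culture at 0.3% parasitemia and 2.5% hematocrit. Data normalised to DMSO and 0.29 uM artemisinin, with plate-drift correction.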
On the technique in general: qHTS replaces the single test concentration by a dilution series.

For experiment [2], the system named is 3D7. Described as above. As to conditions: P. falciparum in erythrocytes, SYBR Green DNA, 72 h; series mostly up to 28.7 µM. The essentials:
as §1

Experiment [3] relates to AS120. The description is as above. As to conditions: P. falciparum in erythrocytes, SYBR Green DNA, 72 h; series mostly up to 28.7 µM. The gist of the method:
as §1

Experiment [4] concerns ATS189. The experiment is described as above. To be noted: P. falciparum in erythrocytes, SYBR Green DNA, 72 h; series mostly up to 28.7 µM. The gist of the method:
as §1

Experiment [5] relates to ATS95. The experiment is described as above. As to conditions: P. falciparum in erythrocytes, SYBR Green DNA, 72 h; series mostly up to 28.7 µM. The gist of the method: as §1
In experiment [6] the test system is C2A. The experiment is described as above. To be noted: P. falciparum in erythrocytes, SYBR Green DNA, 72 h; series mostly up to 28.7 µM. The essentials:
as §1

The subject of experiment [7] is CP185. Described as above. As to conditions: P. falciparum in erythrocytes, SYBR Green DNA, 72 h; series mostly up to 28.7 µM. The gist of the method:
as §1

The subject of experiment [8] is CP191. The description is as above. To be noted: P. falciparum in erythrocytes, SYBR Green DNA, 72 h; series mostly up to 28.7 µM. The essentials:
as §1

Experiment [9] concerns CP192. The experiment is described as above. As to conditions: P. falciparum in erythrocytes, SYBR Green DNA, 72 h; series mostly up to 28.7 µM. The gist of the method:
as §1

The subject of experiment [10] is CP194. The experiment is described as above. To be noted: P. falciparum in erythrocytes, SYBR Green DNA, 72 h; series mostly up to 28.7 µM. The gist of the method:
as §1

The subject of experiment [11] is CP201. Described as above. As to conditions: P. falciparum in erythrocytes, SYBR Green DNA, 72 h; series mostly up to 28.7 µM. The essentials:
as §1

Experiment [12] has as its system CP203. The description is as above. To be noted: P. falciparum in erythrocytes, SYBR Green DNA, 72 h; series mostly up to 28.7 µM. The essentials: as §1
For experiment [13], the system named is CP211. The description is as above. To be noted: P. falciparum in erythrocytes, SYBR Green DNA, 72 h; series mostly up to 28.7 µM. The essentials:
as §1

Experiment [14] has as its system CP215. The experiment is described as above. As to conditions: P. falciparum in erythrocytes, SYBR Green DNA, 72 h; series mostly up to 28.7 µM. The essentials:
as §1

In experiment [15] the test system is CP217. Described as above. To be noted: P. falciparum in erythrocytes, SYBR Green DNA, 72 h; series mostly up to 28.7 µM. The gist of the method: as §1
The subject of experiment [16] is CP238. The experiment is described as above. To be noted: P. falciparum in erythrocytes, SYBR Green DNA, 72 h; series mostly up to 28.7 µM. The gist of the method:
as §1

The test system of experiment [17] is AA1029. Described as above. To be noted: P. falciparum in erythrocytes, SYBR Green DNA, 72 h; series mostly up to 28.7 µM. The essentials: as §1
Experiment [18] deals with CP237. The experiment is described as above. To be noted: P. falciparum in erythrocytes, SYBR Green DNA, 72 h; series mostly up to 28.7 µM. The essentials:
as §1

Experiment [19] concerns 7G8. Described as above. To be noted: P. falciparum in erythrocytes, SYBR Green DNA, 72 h; series mostly up to 28.7 µM. The gist of the method: as §1
[20] abbreviates: at 28.7 µM (top of the series), parasite line A.
Setting [21] is: at 28.7 µM (top of the series), parasite line B.
Setting [22] is: at 12.8 µM (top of the series), parasite line A.
The mark [23] stands for this setting: at 12.8 µM (top of the series), parasite line B.

Results filed as inconclusive are left out. Unmarked numbers belong to inactive results. Active and inactive are the calls of the source. Calls follow the shape of the dose curve; as a rule, active = well fitted inhibition curve with a large enough effect; inconclusive = small, poorly fitted or top-dose-only effect; inactive = flat fitted curve, though single readings scatter.
Potency is read from the fitted curve at half-maximal effect.

Regarding `COc1ccc(CCN(C)CCCN2CCc3cc(OC)c(OC)cc3CC2=O)cc1OC`, the activity, negative = inhibition in [1] (setting [20]) was -14.9%; in experiment [1] (setting [21]) it was -7.04%. In addition, the Potency result in experiment [2], in experiment [3], in [4], in experiment [5], in experiment [6] and in [7] was “inactive” each time. Besides, the Potency entry in experiment [8], in experiment [9], in experiment [10], in experiment [11], in experiment [12] and in experiment [13] was “inactive” each time. The Potency result in experiment [14], in [15] and in experiment [16] was “inactive” throughout.
Consider `NC(=O)C1(N2CCCCC2)CCN(CCCC(=O)c2ccc(F)cc2)CC1`, for which the figures for the activity, negative = inhibition in experiment [1] (setting [20]) and in experiment [1] (setting [21]) were 3.28% and 10.8%, respectively. In addition, the Potency result in experiment [2], in experiment [17], in experiment [3], in experiment [4], in experiment [5] and in experiment [6] was “inactive” throughout. The Potency result in [7], in experiment [8], in experiment [9], in experiment [11], in experiment [12] and in [13] was “inactive” throughout. Also, the Potency result in [14], in [15] and in experiment [16] was “inactive” throughout.
For the compound `Cc1cc(-c2ccccc2)nnc1NCCN1CCOCC1`, the activity, negative = inhibition in experiment [1] (setting [20]) was 6.44%; in experiment [1] (setting [21]) it was 8.72%. The Potency result in [2], in experiment [17], in [3], in [4], in experiment [5] and in experiment [6] was “inactive” throughout. Further, the Potency result in [7], in experiment [8], in experiment [9], in [10], in [11] and in experiment [12] was “inactive” each time. The Potency result in experiment [13], in experiment [14], in experiment [15], in experiment [18] and in [16] was “inactive” each time.
Turning to `O=C(Oc1cccc2cccnc12)c1ccccc1`, the activity, negative = inhibition in experiment [1] (setting [20]) is 5.84%; in experiment [1] (setting [21]), -15.2%. In addition, the Potency result in [2], in [17], in experiment [3], in experiment [4], in experiment [5] and in [6] was “inactive” throughout. Besides, the Potency entry in experiment [7], in [8], in experiment [9], in experiment [10], in experiment [11] and in [12] was “inactive” throughout. Besides, the Potency entry in [13], in experiment [14], in [15], in experiment [18] and in [16] was “inactive” each time.
As for `CCC(CC)(CC(=O)Nc1cccc(/C=C/c2nc(C3CCC3)cs2)c1)C(=O)O`, the figures for the activity, negative = inhibition in [1] (setting [20]) and in experiment [1] (setting [21]) were -2.66% and -0.894%, respectively. For the same compound, the Potency result in experiment [2], in experiment [17], in experiment [3], in [4], in experiment [5] and in experiment [6] was “inactive” each time. Besides, the Potency result in experiment [7], in experiment [8], in experiment [9], in experiment [10], in [11] and in experiment [12] was “inactive” throughout. For the same compound, the Potency result in experiment [13], in experiment [14], in experiment [15], in [18] and in experiment [16] was “inactive” in each case.
Take `NS(=O)(=O)Cc1noc2ccccc12`: the activity, negative = inhibition in [1] (setting [20]) was 6.43%; in [1] (setting [21]) it was 4.66%. The Potency result in experiment [2], in experiment [17], in experiment [3], in experiment [4], in [5] and in [6] was “inactive” throughout. Moreover, the Potency entry in [7], in experiment [8], in [9], in [10], in experiment [11] and in experiment [12] was “inactive” throughout. The Potency result in [13], in experiment [14], in experiment [15], in experiment [18] and in [16] was “inactive” in each case.
With `CCOC(=O)Nc1ccc2c(c1)N(C(=O)CCN1CCOCC1)c1ccccc1S2`, the activity, negative = inhibition is 5.76% in experiment [1] (setting [22]) and 22.5% in experiment [1] (setting [23]). Besides, the Potency result in experiment [2], in experiment [17], in experiment [3], in experiment [4], in [5] and in experiment [6] was “inactive” in each case. Also, the Potency entry in experiment [7], in experiment [9], in [10], in experiment [11], in experiment [12] and in experiment [13] was “inactive” each time. The Potency entry in experiment [14], in experiment [15], in experiment [18] and in experiment [16] was “inactive” throughout.
For the compound `O=C1C(O)=C(O)C(=O)C(O)=C1O`, the results for the activity, negative = inhibition in experiment [1] (setting [20]) and in experiment [1] (setting [21]) were 5.3% and 12.3%, respectively. For the same compound, the Potency result in [17], in experiment [3], in [4], in [5], in experiment [6] and in experiment [7] was “inactive” throughout. Moreover, the Potency result in experiment [8], in experiment [9], in experiment [10], in experiment [11], in experiment [12] and in [13] was “inactive” each time. Further, the Potency entry in experiment [14], in experiment [15], in [18] and in [16] was “inactive” throughout.
For the compound `Cl/C(=C\n1cncn1)c1ccc(Cl)cc1Cl`, the figures for the activity, negative = inhibition in [1] (setting [20]) and in experiment [1] (setting [21]) were 10.9% and 7.76%, respectively. Besides, the Potency entry in experiment [2], in experiment [17], in experiment [3], in experiment [4], in [5] and in [6] was “inactive” throughout. Moreover, the Potency result in experiment [7], in experiment [8], in experiment [9], in [10], in experiment [11] and in experiment [12] was “inactive” each time. The Potency result in experiment [13], in experiment [14], in experiment [15], in [18] and in experiment [16] was “inactive” throughout.
With `CC(=O)OCC(=O)[C@H]1CC[C@H]2[C@@H]3CCC4=CC(=O)CC[C@]4(C)[C@H]3CC[C@]12C`, the activity, negative = inhibition in [1] (setting [20]) was -11.3%; in experiment [1] (setting [21]) it was -3.83%. Moreover, the Potency result in experiment [2], in [17], in [4], in experiment [6], in experiment [7] and in experiment [8] was “inactive” throughout. Besides, the Potency result in experiment [9], in experiment [10], in experiment [11], in [12], in [13] and in experiment [15] was “inactive” throughout. Besides, the Potency entry in [16] was “inactive”.
Take `C#C[C@]1(OC(C)=O)CC[C@H]2[C@@H]3CCC4=C/C(=N/O)CC[C@@H]4[C@H]3CC[C@@]21CC`: the activity, negative = inhibition in experiment [1] (setting [20]) is -6.98%; in experiment [1] (setting [21]), -15.6%. Further, the Potency result in experiment [2], in experiment [17], in [3], in experiment [4], in experiment [5] and in experiment [6] was “inactive” throughout. Besides, the Potency result in [7], in experiment [8], in [10], in [11], in [12] and in experiment [13] was “inactive” throughout. The Potency entry in experiment [14], in [15], in experiment [18] and in [16] was “inactive” each time.
For `CN1CCN(C2=Nc3cc(F)ccc3Cc3ccccc32)CC1`, the activity, negative = inhibition in experiment [1] (setting [20]) is -5.08%; in [1] (setting [21]), -0.186%. In addition, the Potency result in experiment [2], in experiment [6], in experiment [7], in experiment [8], in experiment [9] and in [11] was “inactive” in each case. In addition, the Potency result in experiment [12], in [13], in experiment [14], in [15] and in [16] was “inactive” each time. Besides, the Potency in [19] was 12.6 µM (active); in experiment [18], 7.08 µM (active).
As for `COc1ccc(C(=O)c2ccccc2O)c(O)c1`, the activity, negative = inhibition in [1] (setting [22]) is -29.2%.
As to `COc1cc(N)c(Cl)cc1C(=O)NC1CCN(Cc2ccccc2)CC1`, the activity, negative = inhibition in experiment [1] (setting [23]) was -11.7%.
Consider `CC(=O)O[C@]1(C(C)=O)CC[C@H]2[C@@H]3C=C(Cl)C4=CC(=O)CC[C@]4(C)[C@H]3CC[C@@]21C`, for which the Potency in experiment [1] (parasite line A) was 12.6 µM (active).
Regarding `Oc1c(Cl)cc(Cl)c(Cl)c1Cc1c(O)c(Cl)cc(Cl)c1Cl`, the Potency in experiment [1] (parasite line A) was 11.2 µM (active).
